Shown is part of a subset that was picked to be rich in hits.
GBA mod – Glucocerebrosidase; 48,000 tested, 1.1% active; purified enzyme, resorufin glucoside fluorescence (screen aimed at inhibitors), 20 min; Lysosomal acid glucosylceramidase (Homo sapiens), P04062; Potency, µM; in the data active means potency below about 15 µM;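 further: the screen sought inhibitors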
Target sequence (P04062 whole entry, looked up): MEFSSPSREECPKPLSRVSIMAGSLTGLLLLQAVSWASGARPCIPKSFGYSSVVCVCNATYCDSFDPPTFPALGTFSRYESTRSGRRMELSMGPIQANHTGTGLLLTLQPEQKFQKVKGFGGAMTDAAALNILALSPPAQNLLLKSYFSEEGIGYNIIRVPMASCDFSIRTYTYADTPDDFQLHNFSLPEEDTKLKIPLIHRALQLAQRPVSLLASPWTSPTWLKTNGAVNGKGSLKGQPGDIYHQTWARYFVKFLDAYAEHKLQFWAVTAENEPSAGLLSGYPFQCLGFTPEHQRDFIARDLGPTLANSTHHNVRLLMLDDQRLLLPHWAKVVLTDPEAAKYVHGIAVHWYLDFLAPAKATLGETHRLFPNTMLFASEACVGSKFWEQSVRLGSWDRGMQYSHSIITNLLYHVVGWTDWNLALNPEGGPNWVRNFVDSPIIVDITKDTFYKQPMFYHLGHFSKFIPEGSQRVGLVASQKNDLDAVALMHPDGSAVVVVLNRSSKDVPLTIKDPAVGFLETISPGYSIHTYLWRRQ
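Compounds titrated against 0.2 nM normal enzyme, 30 uM resorufin beta-D-glucopyranoside substrate, citrate/phosphate buffer with taurocholate and tween-20, pH 5.9. Reaction ran 20 min at room temperature; fluorescence (Ex 548/Em 600) gave AC50.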
Hits are given with their value; i = inactive.

SMILES	GBA mod
CN1C(=O)CC(n2c(CO)nc3ccccc32)C1=O (centres undefined)	i
O=C(c1cc2ccccc2o1)N1CCN(c2ccccc2Cl)CC1	i
O=C1OC(Nc2nccs2)c2ccccc21 (centres undefined)	i
CNS(=O)(=O)c1cccc(C(=O)OCc2cc(Cl)cc3c2OCOC3)c1	i
CC1(C)Cc2noc(N)c2C(C)(C)N1O	i
CCOC(=O)c1c(C)[nH]c(C(=O)COC(=O)c2ccc(F)c(S(=O)(=O)N3CCOCC3)c2)c1C	i
CC1CC=C2C(C#N)=C(N)C(C#N)(C#N)C(c3cccs3)C2C1 (centres undefined)	11
CCOC(=O)c1[nH]c(C)c(C(=O)Nc2ccc3c(c2)OCCO3)c1C	i
NC1=NC(c2cn(-c3ccccc3)nc2-c2cccs2)n2c(nc3ccccc32)N1 (centres undefined)	12
CCC1C2CN(C(C)=O)CC=C2C(C#N)=C(N)C1(C#N)C#N (centres undefined)	i
COc1cccc(Nc2nc(N)nc(C(F)(F)F)n2)c1	i
CCCC(=O)N1CCN(c2ccc(NC(=O)c3ccccc3)cc2)CC1	i
N#CC1=C(SCC(=O)NC2CC2)NC(=O)C(C#N)C12CCCCC2 (centres undefined)	i
Cc1cc2oc(=O)cc(CN3CCCCC3C)c2c(C)c1Cl (centres undefined)	i
CS(=O)(=O)NC1CCN(Cc2ccccc2)CC1	i
O=C1OC(Nc2nc3ccccc3s2)c2ccccc21 (centres undefined)	15
Cc1cc(NC(=O)c2cc(C)on2)no1	i
Cc1ccc2cc(C(c3nnnn3CC3CCCO3)N3CCCC4(CCCCC4)C3)c(=O)[nH]c2c1 (centres undefined)	10
O=C1CCCC/C1=C\Nc1ccc(Cl)cn1	14
CN(C)CCN1C(=O)C(=O)/C(=C(/O)c2ccc(OCc3ccccc3)cc2)C1c1ccncc1 (centres undefined)	i
COc1ccc(N2CCN(C(=O)Cn3c(=O)[nH]c4ccsc4c3=O)CC2)cc1	i
Cc1cccc2cc(C(c3nnnn3CC3CCCO3)N3CCCC4(CCCCC4)C3)c(=O)[nH]c12 (centres undefined)	i
Nc1c(S(=O)(=O)c2cccs2)c2nc3ccccc3nc2n1/N=C/c1cccc(O)c1	i
COc1ccc(CCC(=O)NCc2ccco2)cc1	i
CCc1nnc(NC(=O)c2ccc(COc3ccccc3)o2)s1	i
SMILES	GBA mod
O=C1CCCC/C1=C\Nc1ccc(O)cc1	i
O=c1[nH]c(CN2CCN(C/C=C/c3ccccc3)CC2)nc2ccccc12	i
CCOc1cccc2cc(-c3nnc(NCc4ccco4)s3)c(=O)oc12	i
Cc1ccc(-n2c(-c3ccncc3)nnc2-c2cccs2)cc1	i
CCC(C(=O)NCc1ccco1)N(C(=O)CNS(=O)(=O)c1ccc(C)cc1)c1ccccc1OC (centres undefined)	i
Fc1ccc(N2CCN(C(c3cccs3)c3nnnn3C3CCCC3)CC2)cc1 (centres undefined)	i
NC1=NC(=O)CC(C(=O)NCCc2ccccc2)S1 (centres undefined)	i
COc1ccc(-c2nn(C)c(=O)c3ccccc23)cc1CNC(=O)CN1CCOCC1	i
O=C(Nc1nc(-c2cccs2)cs1)c1cccc(S(=O)(=O)N2CCCCC2)c1	i
CCCCN(CC)S(=O)(=O)c1ccc(C(=O)Nc2nnc(-c3ccccc3Cl)o2)cc1	i
Cn1c(=O)[nH]c(=O)c2c1nc(N1CCCCCC1)n2CCN1CCCCCC1	11
Cn1c(=O)[nH]c(=O)c2c1nc(N1CCCCC1)n2CC(O)CN1CCCCC1 (centres undefined)	i
Cc1cccc(Nc2nc(N)nc(CN3CCN(c4ccccc4)CC3)n2)c1	4.3
CCOC(=O)COc1ccc(C(=O)NC2CCCCC2)cc1	i
O=CN1CC(=O)N(c2ccccc2)c2c([nH]c3ccccc23)C1	i
CCC(=O)N1CCN(c2ccc(NC(=O)c3cc4ccccc4o3)cc2Cl)CC1	3.23
O=C(CCN1C(=O)C2C3C=CC(C3)C2C1=O)Nc1ccc(F)cc1 (centres undefined)	i
CCCCOc1ccc(OCCCC)c2c1NC1(N2)C(=O)N(C(C)=O)c2ccccc21	6.1
CCCC(=O)N1CCN(c2ccc(NC(=O)c3cc4ccccc4o3)cc2Cl)CC1	4.22
Cn1c(=O)n(CCc2ccccc2)c(=O)c2c1nc1n2CCCN1CCc1ccccc1	8.99
NS(=O)(=O)c1ccc(CCNC(=O)COC(=O)C2CCCN2C(=O)c2cccs2)cc1 (centres undefined)	i
Cn1c(=O)c2c(-c3ccncc3)c3c(nc2n(C)c1=O)-c1ccccc1C3=O	i
C(=C\c1ccccc1)/CN1CCN(c2ncnc3c2oc2ccccc23)CC1	i
C1CN(c2nc3nonc3nc2N2CCOCC2)CCO1	i
COc1cc(CC(=O)Oc2ccc3c(c2)OCO3)cc(OC)c1OC	i
SMILES	GBA mod
Cc1cc(C(=O)COC(=O)c2ccc3c(c2)OCO3)c(C)n1Cc1cccs1	14
CCCCC(=O)Nc1ccc(Cl)cn1	i
CCOCCOCN(C#N)c1nc(OC)nc(N(C)C)n1	i
CCn1c(-c2c[nH]c3ccccc23)n[nH]c1=S	10.8
Cc1nc(NC2=NCN(C3CCCCC3C)CN2)nc2ccccc12 (centres undefined)	i
CC(=O)Nc1ccccc1OCC(=O)c1cc(C)n(Cc2cccs2)c1C	i
Cc1cccc(Nc2nc(N)nc(CN3CCN(Cc4ccc5c(c4)OCO5)CC3)n2)c1	9.8
Oc1ccccc1C1=Nc2nc3ccccc3n2C(c2ccccc2)C1 (centres undefined)	15
CCn1c(=S)sc2c(=O)n(-c3ccccc3)c(SC)nc21	i
CCn1nc(C(=O)OCC(=O)c2cc(C)n(Cc3cccs3)c2C)c2ccccc2c1=O	i
c1ccc2nc(N3CCCC3)c(N3CCCC3)nc2c1	i
CCc1cc(=O)oc2cc(OC(C)C(=O)O)c(Cl)cc12 (centres undefined)	i
CCNC(=O)N1C(=O)C2(OCCO2)c2ccccc21	i
CCC(=O)c1ccccc1OCCN1C(=O)NC(C)(C)C1=O	i
Cc1nn(CC(=O)Nc2ccccc2)c(=O)c2ccccc12	i
COc1ccc2oc(=O)c(-c3nnc(NCc4ccco4)s3)cc2c1	9.95
COc1ccc(S(=O)(=O)c2ccc(OC)c(OC)c2)cc1OC	i
CCCCC(SCC(=O)Nc1ccccc1)C(=O)O (centres undefined)	i
O=C(CSc1nnc(-c2cccs2)n1-c1ccccc1)N1CCc2ccccc21	i
Cc1ccc2[nH]c(=O)c(CN(Cc3ccccc3Cl)C(=O)N3CCOCC3)cc2c1	i
Cc1ccc(CNC(=O)Cn2c(=O)oc3ccccc32)o1	i
N#CC1=C(N)N(c2ccccc2C#N)C2=C(C(=O)CCC2)C1c1ccsc1 (centres undefined)	i
CCC(=O)Nc1ccc(C(=O)Cn2nc(C(=O)O)c3ccccc3c2=O)cc1	4.6
CCc1nnc(NC(=O)OCc2ccccc2)s1	i
Cc1nn(CC(=O)Nc2ccc(C(=O)N(C)C)cc2)c(=O)c2ccccc12	i
Nn1c(SCC(=O)Nc2cccc(F)c2)nnc1C1CCCCC1	i
COC(=O)c1ccc(S(=O)(=O)N(Cc2cc3cc4c(cc3[nH]c2=O)OCO4)C2CCCCC2)cc1	i
COc1nc(Nc2cccc(C)c2)nc(N2CCCCC2)n1	i
CC(=O)C1C(c2ccccc2OC(F)F)NC(=O)NC1(O)C(F)(F)F (centres undefined)	i
C=CCn1c(N2CCCCCC2)nc2c1c(=O)[nH]c(=O)n2C	i
